Values without a mark were called inactive. The source made the active and inactive calls. Unless noted, no stated cut-off is given here; in the data, active means inhibition above about 30%; inactive means the rest.

The first experiment in a line: 384-well plate pilot, post-Golgi transport modulator project, inhibition of yeast transport mutant growth (AID 636; in the data active means inhibition above about 31%). The settings on record: absorbance 615 nm, about 18 h, hits give high values.
With `Cc1ccc(C)c(SCC(=O)Nc2nnc(-c3ccccc3)o2)c1`, the inhibition (commonly the change of the read-out against control, counted positive when it falls) is -3.64%.

`Cc1ccccc1CN1CCN(C(=O)c2cccc(F)c2)CC1`: the inhibition is -1.87%.

For the compound `Cc1cc(NCCCn2ccnc2)n2c(nc3ccccc32)c1C#N`, the inhibition was 4.29%.

Consider `CCOC(=O)C1CCN(C(=O)CN(Cc2ccccc2)S(C)(=O)=O)CC1`, for which the inhibition was -6.4%.

As for `COc1ccc(CCNC(=O)c2nc3ncccn3n2)cc1OC`, the inhibition was -4.08%.

Regarding `CCOC(=O)N1CCN(C(=O)Nc2ccc(Cl)cc2)CC1`, the inhibition was -3.55%.

In the case of `O=C(CN1C(=O)COc2ccccc21)NCCCN1CCN(Cc2ccccc2)CC1`, the inhibition is 3.51%.

On to `O=C(O)C1CC(=O)N(c2ccc(OCc3c(F)cccc3Cl)cc2)C1` (configuration not stated), for which the inhibition is -0.52%.

Consider `COC(=O)C1(C(=O)OC)Sc2ccccc2C1=O`, for which the inhibition is -3.9%.

On to `CCOc1ccccc1OCCn1nnc2ccccc21`, for which the inhibition was -5.73%.

For the compound `Cc1nn(-c2ccccc2)c(Cl)c1C1C(C#N)=C(N)OC2=C1C(=O)CC(C)(C)C2` (configuration not stated), the inhibition was -4.68%.

For `Cc1cccc2cc(CN(Cc3nnnn3Cc3ccco3)C3CCCC3)c3nnnn3c12`, the inhibition was 68.2% (active).

With `COc1ccc(S(=O)(=O)NCc2ccco2)cc1-c1nnc2c3ccccc3c(C)nn12`, the inhibition was -5.92%.

For `O=S(=O)(c1ccccc1)N1CCSC1c1ccco1` (configuration not stated), the inhibition was -0.13%.

`CCNc1ccc2c(Cl)cc(=O)oc2c1`: the inhibition is -5.73%.

As to `COc1ccccc1-c1ccc(Nc2cccc(C(C)=O)c2)nn1`, the inhibition was -0.52%.

Take `O=C(NC1CCCCC1)C(c1ccc(Cl)cc1)N(C(=O)c1cnccn1)c1ccc2c(c1)OCO2` (configuration not stated): the inhibition was -5.47%.

As for `COC(=O)CN(c1ccc2c(c1)OCO2)S(C)(=O)=O`, the inhibition was -2.63%.

As to `CCS(=O)(=O)c1nc2ccccc2n1CC(=O)N1CCOCC1`, the inhibition is -5.32%.

For `Cc1onc(-c2c(Cl)cccc2Cl)c1C(=O)NCCCN1CCOCC1`, the inhibition is -2.5%.

With `O=C(NCCc1ccccc1)c1cc(-c2ccco2)on1`, the inhibition was -4.08%.

As for `Cn1nc(-c2ccc(C(=O)N3CCN(c4ccccc4)CC3)cc2)c2ccccc2c1=O`, the inhibition was 0.26%.

`CCCn1c(SCC(=O)NCc2ccco2)nc2c1c(=O)n(C)c(=O)n2C`: the inhibition was -7.87%.

For `CC(=O)N1CCN(S(=O)(=O)c2ccc(S(=O)(=O)NCC(C)C)cc2)CC1`, the inhibition is -5.73%.

As to `COC(=O)c1ccccc1NC(=O)c1noc2c1CC(C(C)(C)C)CC2` (configuration not stated), the inhibition was -1.17%.

Consider `COC(=O)CN1C(=O)C2(C(C#N)=C(N)Oc3c2c(C)nn3-c2ccccc2)c2ccccc21` (configuration not stated), for which the inhibition was -6.32%.

As for `Cc1ccc(OCc2nnc(SCC(=O)Nc3ccc4c(c3)OCO4)n2C)cc1`, the inhibition is -7.07%.

Consider `CN(C(=O)c1c(Cl)nc2sccn12)C1CCCCC1`, for which the inhibition is -5.53%.

`CCCN(CCC)CCCNS(=O)(=O)c1ccc2c(c1)oc(=O)n2C`: the inhibition was -4.4%.

For `CC(C)NC(=O)NC(=O)COc1cccc2c1OC(C)(C)C2`, the inhibition was -3.38%.

`Cc1ccc(S(=O)(=O)N(C)CC(=O)NC2CC(C)(C)NC(C)(C)C2)cc1`: the inhibition is -1.04%.

`CC1Cc2ccccc2N1C(=O)Cc1cccs1` (configuration not stated): the inhibition is -1.71%.

As for `COc1ccc(-c2coc3c(CN4CCCCC4)c(O)c(CN4CCCCC4)c(O)c3c2=O)cc1`, the inhibition is 0%.

Consider `CSc1cccc(NC(=O)CN(C)S(=O)(=O)c2ccccc2)c1`, for which the inhibition is -4.93%.

For the compound `O=C(NCCN1CCCC1)C1COc2ccccc2O1` (configuration not stated), the inhibition was -7.14%.

Turning to `COc1ccc(C)cc1NC(=O)CCN1CCCC1`, the inhibition was -6.13%.

The next experiment is described as follows: growth suppression of yeast trafficking mutant, preliminary HTS, modulators of trafficking downstream of Golgi apparatus project, 1536-format plate, OD 615 nm (AID 637). The conditions noted are these: yeast transport mutant growth, absorbance 615 nm, 18 h; hits give high values.
`Cc1ccc(C)c(SCC(=O)Nc2nnc(-c3ccccc3)o2)c1`: the inhibition is -1.27%.

`Cc1ccccc1CN1CCN(C(=O)c2cccc(F)c2)CC1`: the inhibition is -0.16%.

On to `Cc1cc(NCCCn2ccnc2)n2c(nc3ccccc32)c1C#N`, for which the inhibition was 6.51%.

With `CCOC(=O)C1CCN(C(=O)CN(Cc2ccccc2)S(C)(=O)=O)CC1`, the inhibition was 2.7%.

On to `COc1ccc(CCNC(=O)c2nc3ncccn3n2)cc1OC`, for which the inhibition was 7.78%.

Regarding `CCOC(=O)N1CCN(C(=O)Nc2ccc(Cl)cc2)CC1`, the inhibition was 4.6%.

Regarding `O=C(CN1C(=O)COc2ccccc21)NCCCN1CCN(Cc2ccccc2)CC1`, the inhibition is 22.4%.

Consider `O=C(O)C1CC(=O)N(c2ccc(OCc3c(F)cccc3Cl)cc2)C1` (configuration not stated), for which the inhibition is -1.9%.

For the compound `COC(=O)C1(C(=O)OC)Sc2ccccc2C1=O`, the inhibition is 3.33%.

Take `CCOc1ccccc1OCCn1nnc2ccccc21`: the inhibition is 5.24%.

As for `Cc1nn(-c2ccccc2)c(Cl)c1C1C(C#N)=C(N)OC2=C1C(=O)CC(C)(C)C2` (configuration not stated), the inhibition is -4.29%.

As to `Cc1cccc2cc(CN(Cc3nnnn3Cc3ccco3)C3CCCC3)c3nnnn3c12`, the inhibition was 4.44%.

For `COc1ccc(S(=O)(=O)NCc2ccco2)cc1-c1nnc2c3ccccc3c(C)nn12`, the inhibition is 7.14%.

For `O=S(=O)(c1ccccc1)N1CCSC1c1ccco1` (configuration not stated), the inhibition is 5.56%.

Turning to `CCNc1ccc2c(Cl)cc(=O)oc2c1`, the inhibition was -1.59%.

`COc1ccccc1-c1ccc(Nc2cccc(C(C)=O)c2)nn1`: the inhibition was -4.92%.

Consider `O=C(NC1CCCCC1)C(c1ccc(Cl)cc1)N(C(=O)c1cnccn1)c1ccc2c(c1)OCO2` (configuration not stated), for which the inhibition is -5.71%.

In the case of `COC(=O)CN(c1ccc2c(c1)OCO2)S(C)(=O)=O`, the inhibition was 6.67%.

For `CCS(=O)(=O)c1nc2ccccc2n1CC(=O)N1CCOCC1`, the inhibition was -1.27%.

On to `Cc1onc(-c2c(Cl)cccc2Cl)c1C(=O)NCCCN1CCOCC1`, for which the inhibition is -2.22%.

Take `O=C(NCCc1ccccc1)c1cc(-c2ccco2)on1`: the inhibition is 7.94%.

`Cn1nc(-c2ccc(C(=O)N3CCN(c4ccccc4)CC3)cc2)c2ccccc2c1=O`: the inhibition was 27.3%.

For the compound `CCCn1c(SCC(=O)NCc2ccco2)nc2c1c(=O)n(C)c(=O)n2C`, the inhibition is 2.38%.

For `CC(=O)N1CCN(S(=O)(=O)c2ccc(S(=O)(=O)NCC(C)C)cc2)CC1`, the inhibition is 0.16%.

As for `COC(=O)c1ccccc1NC(=O)c1noc2c1CC(C(C)(C)C)CC2` (configuration not stated), the inhibition is 0.63%.

Take `COC(=O)CN1C(=O)C2(C(C#N)=C(N)Oc3c2c(C)nn3-c2ccccc2)c2ccccc21` (configuration not stated): the inhibition is -1.43%.

Regarding `Cc1ccc(OCc2nnc(SCC(=O)Nc3ccc4c(c3)OCO4)n2C)cc1`, the inhibition was 6.98%.

For `CN(C(=O)c1c(Cl)nc2sccn12)C1CCCCC1`, the inhibition is -5.4%.

Consider `CCCN(CCC)CCCNS(=O)(=O)c1ccc2c(c1)oc(=O)n2C`, for which the inhibition is -4.44%.

`CC(C)NC(=O)NC(=O)COc1cccc2c1OC(C)(C)C2`: the inhibition was 0.79%.

Take `Cc1ccc(S(=O)(=O)N(C)CC(=O)NC2CC(C)(C)NC(C)(C)C2)cc1`: the inhibition was 0.32%.

Regarding `CC1Cc2ccccc2N1C(=O)Cc1cccs1` (configuration not stated), the inhibition is 2.06%.

Consider `COc1ccc(-c2coc3c(CN4CCCCC4)c(O)c(CN4CCCCC4)c(O)c3c2=O)cc1`, for which the inhibition is 6.19%.

In the case of `CSc1cccc(NC(=O)CN(C)S(=O)(=O)c2ccccc2)c1`, the inhibition was 1.27%.

Consider `O=C(NCCN1CCCC1)C1COc2ccccc2O1` (configuration not stated), for which the inhibition was -3.02%.

Regarding `COc1ccc(C)cc1NC(=O)CCN1CCCC1`, the inhibition is 1.11%.
